Assays:
Experiment in all cases: DAPPL (digital affinity profiling via proximity ligation, sequencing); 10 mM Tris-HCl pH 7.5, 50 mM NaCl, 1 mM DTT, 4% glycerol, room temperature, 30 min; GST-TFs on glutathione beads, 16-mer random dsDNA library, 0.1% formaldehyde crosslink after washing; high values mean tight binding
FEV = biological target: T1, FEV (Homo sapiens, UniProt Q99581 1-238); conditions: protein: recombinant; tags: N-terminal GST; dsDNA, one strand shown
T1 sequence: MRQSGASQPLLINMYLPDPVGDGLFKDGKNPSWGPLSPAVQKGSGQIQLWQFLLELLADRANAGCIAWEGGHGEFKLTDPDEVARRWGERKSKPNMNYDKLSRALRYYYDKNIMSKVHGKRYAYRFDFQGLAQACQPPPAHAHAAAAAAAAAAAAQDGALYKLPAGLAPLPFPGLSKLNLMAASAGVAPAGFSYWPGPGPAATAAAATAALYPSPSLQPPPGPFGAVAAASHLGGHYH
Outline: (§1)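 Binding signal is given per hexamer as its read frequency for a factor divided by its frequency in the tag-only sample. GST-fused human transcription factors were expressed in yeast, captured on glutathione beads, barcoded with DNA and pooled with that sample, then incubated with 200 nmole of a 16-mer random double-stranded DNA library in Tris/NaCl/DTT/glycerol buffer for 30 min at room temperature. The pools were then washed, crosslinked, proximity-ligated, amplified by PCR and sequenced on an Illumina NextSeq500.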

ETV5 = ETV5 (Homo sapiens, UniProt P41161 1-510); conditions: protein: recombinant; tags: N-terminal GST; dsDNA, one strand shown
ETV5, sequence (P41161 whole entry): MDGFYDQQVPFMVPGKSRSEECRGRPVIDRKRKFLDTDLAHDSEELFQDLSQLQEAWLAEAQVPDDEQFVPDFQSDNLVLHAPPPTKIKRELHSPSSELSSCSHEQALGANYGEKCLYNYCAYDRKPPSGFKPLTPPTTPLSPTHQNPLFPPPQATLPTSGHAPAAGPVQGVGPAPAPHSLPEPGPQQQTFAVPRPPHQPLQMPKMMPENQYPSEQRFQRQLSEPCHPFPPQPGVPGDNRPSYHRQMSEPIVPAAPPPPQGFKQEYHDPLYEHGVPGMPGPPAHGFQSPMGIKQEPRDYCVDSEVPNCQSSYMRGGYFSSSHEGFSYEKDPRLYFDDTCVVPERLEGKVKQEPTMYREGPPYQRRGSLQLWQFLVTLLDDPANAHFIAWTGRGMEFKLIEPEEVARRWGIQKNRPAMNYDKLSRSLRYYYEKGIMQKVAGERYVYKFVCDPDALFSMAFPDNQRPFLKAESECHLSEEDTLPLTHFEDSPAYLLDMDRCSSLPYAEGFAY
Outline: as §1

HSF1 = HSF1 (Homo sapiens, UniProt Q00613 1-529); conditions: protein: recombinant; tags: N-terminal GST; chain copies: 3; dsDNA, one strand shown
HSF1, sequence (Q00613 whole entry): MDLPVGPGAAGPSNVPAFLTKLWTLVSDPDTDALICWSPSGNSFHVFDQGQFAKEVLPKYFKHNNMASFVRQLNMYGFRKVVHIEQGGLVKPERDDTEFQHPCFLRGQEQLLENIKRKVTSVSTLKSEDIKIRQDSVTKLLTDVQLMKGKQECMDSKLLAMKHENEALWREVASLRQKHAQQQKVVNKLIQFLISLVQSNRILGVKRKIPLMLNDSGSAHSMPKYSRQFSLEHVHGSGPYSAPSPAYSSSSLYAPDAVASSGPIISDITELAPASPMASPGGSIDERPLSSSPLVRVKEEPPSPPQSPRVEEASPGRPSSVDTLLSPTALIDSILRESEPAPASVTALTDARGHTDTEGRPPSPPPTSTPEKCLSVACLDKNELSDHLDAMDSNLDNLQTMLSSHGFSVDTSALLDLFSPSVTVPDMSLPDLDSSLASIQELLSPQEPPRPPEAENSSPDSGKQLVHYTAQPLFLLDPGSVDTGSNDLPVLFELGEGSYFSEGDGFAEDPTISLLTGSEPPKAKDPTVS
Outline: as §1

SPIC = biological target: T2, SPIC (Homo sapiens, UniProt Q8N5J4 1-248); conditions: protein: recombinant; tags: N-terminal GST; dsDNA, one strand shown
T2 sequence: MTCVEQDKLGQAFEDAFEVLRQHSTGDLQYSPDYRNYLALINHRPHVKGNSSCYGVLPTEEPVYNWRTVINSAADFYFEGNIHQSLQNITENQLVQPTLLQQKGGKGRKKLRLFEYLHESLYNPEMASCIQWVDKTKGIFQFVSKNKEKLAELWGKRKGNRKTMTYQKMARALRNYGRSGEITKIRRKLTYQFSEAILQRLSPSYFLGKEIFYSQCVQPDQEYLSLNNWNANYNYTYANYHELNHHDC
Outline: as §1

ELF4 = ELF4 (Homo sapiens, UniProt Q99607 1-663); conditions: protein: recombinant; tags: N-terminal GST; dsDNA, one strand shown
ELF4, sequence (Q99607 whole entry): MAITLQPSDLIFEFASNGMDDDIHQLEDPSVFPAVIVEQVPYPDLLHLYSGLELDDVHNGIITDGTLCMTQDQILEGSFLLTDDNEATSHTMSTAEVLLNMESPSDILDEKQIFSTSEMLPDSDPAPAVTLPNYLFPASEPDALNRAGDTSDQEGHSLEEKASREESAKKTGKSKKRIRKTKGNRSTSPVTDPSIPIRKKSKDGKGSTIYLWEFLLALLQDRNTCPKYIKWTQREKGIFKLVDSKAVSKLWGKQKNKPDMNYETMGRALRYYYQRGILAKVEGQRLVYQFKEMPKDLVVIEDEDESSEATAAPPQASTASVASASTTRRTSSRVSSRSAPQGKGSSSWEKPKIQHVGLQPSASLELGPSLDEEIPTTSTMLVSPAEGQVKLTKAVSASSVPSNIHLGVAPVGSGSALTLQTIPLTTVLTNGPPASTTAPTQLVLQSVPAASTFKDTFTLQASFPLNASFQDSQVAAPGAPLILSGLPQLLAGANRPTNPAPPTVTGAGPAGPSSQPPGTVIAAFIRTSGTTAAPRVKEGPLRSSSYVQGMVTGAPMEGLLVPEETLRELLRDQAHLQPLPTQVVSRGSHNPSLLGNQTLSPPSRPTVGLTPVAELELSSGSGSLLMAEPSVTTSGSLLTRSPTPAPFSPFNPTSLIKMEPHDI
Outline: as §1

ELK4 = biological target: T3, ELK4 (Homo sapiens, UniProt P28324-2 1-405); conditions: protein: recombinant; tags: N-terminal GST; dsDNA, one strand shown
T3 sequence: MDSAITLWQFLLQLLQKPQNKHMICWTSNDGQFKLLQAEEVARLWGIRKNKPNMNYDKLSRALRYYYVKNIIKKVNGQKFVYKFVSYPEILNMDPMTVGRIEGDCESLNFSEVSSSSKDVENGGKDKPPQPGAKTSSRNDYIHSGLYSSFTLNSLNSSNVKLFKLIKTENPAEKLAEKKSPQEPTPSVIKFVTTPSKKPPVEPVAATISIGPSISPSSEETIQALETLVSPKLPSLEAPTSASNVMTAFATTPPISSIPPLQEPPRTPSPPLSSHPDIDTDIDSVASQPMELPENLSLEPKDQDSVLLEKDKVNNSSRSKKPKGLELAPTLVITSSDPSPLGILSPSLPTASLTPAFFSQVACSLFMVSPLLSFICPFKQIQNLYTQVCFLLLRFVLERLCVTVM
Outline: as §1

ETV2 = biological target: T4, ETV2 (Homo sapiens, UniProt O00321 1-342); conditions: protein: recombinant; tags: N-terminal GST; dsDNA, one strand shown
T4 sequence: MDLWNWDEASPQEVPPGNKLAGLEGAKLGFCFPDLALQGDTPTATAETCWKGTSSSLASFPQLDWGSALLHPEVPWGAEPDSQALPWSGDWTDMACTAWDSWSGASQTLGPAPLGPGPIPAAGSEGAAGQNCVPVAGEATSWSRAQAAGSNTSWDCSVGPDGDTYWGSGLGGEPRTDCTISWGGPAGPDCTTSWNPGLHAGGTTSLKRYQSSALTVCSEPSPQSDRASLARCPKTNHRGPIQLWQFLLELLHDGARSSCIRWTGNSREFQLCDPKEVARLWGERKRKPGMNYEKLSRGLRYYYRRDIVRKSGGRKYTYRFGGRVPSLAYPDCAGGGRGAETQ
Outline: as §1

ELF3 = biological target: T5, ELF3 (Homo sapiens, UniProt P78545 1-371); conditions: protein: recombinant; tags: N-terminal GST; dsDNA, one strand shown
T5 sequence: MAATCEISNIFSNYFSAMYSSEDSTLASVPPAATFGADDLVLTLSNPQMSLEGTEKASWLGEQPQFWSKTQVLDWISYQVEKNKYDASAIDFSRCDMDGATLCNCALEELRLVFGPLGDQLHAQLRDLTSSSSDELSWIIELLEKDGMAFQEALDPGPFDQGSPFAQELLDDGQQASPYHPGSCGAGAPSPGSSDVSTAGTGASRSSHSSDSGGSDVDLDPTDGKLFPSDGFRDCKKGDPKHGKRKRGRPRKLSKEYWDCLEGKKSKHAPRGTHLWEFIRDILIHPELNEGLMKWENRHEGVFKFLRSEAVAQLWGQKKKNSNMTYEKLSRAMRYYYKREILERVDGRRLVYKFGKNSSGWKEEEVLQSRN
Outline: as §1

CRX = CRX (Homo sapiens, UniProt O43186 1-299); conditions: protein: recombinant; tags: N-terminal GST; dsDNA, one strand shown
CRX, sequence (O43186 whole entry): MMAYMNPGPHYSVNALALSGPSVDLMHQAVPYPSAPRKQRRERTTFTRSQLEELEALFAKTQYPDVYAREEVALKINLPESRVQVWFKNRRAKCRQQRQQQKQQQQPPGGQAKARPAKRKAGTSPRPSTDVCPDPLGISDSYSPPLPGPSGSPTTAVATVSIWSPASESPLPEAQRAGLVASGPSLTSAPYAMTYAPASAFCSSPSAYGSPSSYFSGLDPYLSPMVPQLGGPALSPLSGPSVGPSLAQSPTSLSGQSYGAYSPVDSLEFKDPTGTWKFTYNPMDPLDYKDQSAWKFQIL
Outline: as §1

ETV1 = ETV1 (Homo sapiens, UniProt P50549 1-477); conditions: protein: recombinant; tags: N-terminal GST; dsDNA, one strand shown
ETV1, sequence (P50549 whole entry): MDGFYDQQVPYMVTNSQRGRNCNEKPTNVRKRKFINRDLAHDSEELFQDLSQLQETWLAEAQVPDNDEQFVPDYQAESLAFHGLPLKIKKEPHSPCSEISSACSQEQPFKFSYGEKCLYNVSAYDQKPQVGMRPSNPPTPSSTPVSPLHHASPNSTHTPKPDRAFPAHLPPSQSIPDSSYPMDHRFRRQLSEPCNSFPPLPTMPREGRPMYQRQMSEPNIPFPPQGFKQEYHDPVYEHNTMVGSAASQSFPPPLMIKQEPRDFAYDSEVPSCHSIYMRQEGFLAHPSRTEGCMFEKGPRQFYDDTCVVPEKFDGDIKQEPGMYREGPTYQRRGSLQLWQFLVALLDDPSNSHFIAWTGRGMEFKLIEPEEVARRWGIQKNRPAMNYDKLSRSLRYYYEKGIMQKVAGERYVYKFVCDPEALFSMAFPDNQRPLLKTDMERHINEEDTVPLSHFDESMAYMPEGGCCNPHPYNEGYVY
Outline: as §1

ERF = biological target: T6, ERF (Homo sapiens, UniProt P50548 1-548); conditions: protein: recombinant; tags: N-terminal GST; dsDNA, one strand shown
T6 sequence: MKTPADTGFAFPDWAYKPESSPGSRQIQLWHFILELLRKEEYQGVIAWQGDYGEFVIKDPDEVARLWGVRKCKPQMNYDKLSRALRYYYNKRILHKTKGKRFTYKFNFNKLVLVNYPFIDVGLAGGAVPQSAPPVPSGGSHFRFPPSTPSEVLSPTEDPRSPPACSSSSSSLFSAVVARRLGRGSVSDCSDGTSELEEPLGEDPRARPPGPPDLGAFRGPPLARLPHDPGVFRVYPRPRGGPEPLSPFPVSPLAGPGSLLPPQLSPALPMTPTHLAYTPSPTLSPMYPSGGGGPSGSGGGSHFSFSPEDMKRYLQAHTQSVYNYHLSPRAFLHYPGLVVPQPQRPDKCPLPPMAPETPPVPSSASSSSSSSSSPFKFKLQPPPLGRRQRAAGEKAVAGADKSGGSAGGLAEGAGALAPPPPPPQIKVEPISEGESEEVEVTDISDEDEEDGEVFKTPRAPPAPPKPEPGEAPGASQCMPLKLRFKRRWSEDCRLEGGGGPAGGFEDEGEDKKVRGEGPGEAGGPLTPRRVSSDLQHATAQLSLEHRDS
Outline: as §1

ETV3L = biological target: T7, ETV3L (Homo sapiens, UniProt Q6ZN32 1-361); conditions: protein: recombinant; tags: N-terminal GST; dsDNA, one strand shown
T7 sequence: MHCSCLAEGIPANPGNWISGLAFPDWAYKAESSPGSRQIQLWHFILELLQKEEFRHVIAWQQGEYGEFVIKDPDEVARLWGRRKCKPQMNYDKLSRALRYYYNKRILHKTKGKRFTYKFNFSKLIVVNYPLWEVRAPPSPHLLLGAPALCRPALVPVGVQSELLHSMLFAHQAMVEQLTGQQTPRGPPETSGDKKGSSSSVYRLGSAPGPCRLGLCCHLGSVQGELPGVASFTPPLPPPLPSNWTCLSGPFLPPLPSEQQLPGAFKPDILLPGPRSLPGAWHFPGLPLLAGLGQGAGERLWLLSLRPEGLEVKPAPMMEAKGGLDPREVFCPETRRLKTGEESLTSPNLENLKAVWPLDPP
Outline: as §1

ETS2 = biological target: T8, ETS2 (Homo sapiens, UniProt P15036 1-469); conditions: protein: recombinant; tags: N-terminal GST; dsDNA, one strand shown
T8 sequence: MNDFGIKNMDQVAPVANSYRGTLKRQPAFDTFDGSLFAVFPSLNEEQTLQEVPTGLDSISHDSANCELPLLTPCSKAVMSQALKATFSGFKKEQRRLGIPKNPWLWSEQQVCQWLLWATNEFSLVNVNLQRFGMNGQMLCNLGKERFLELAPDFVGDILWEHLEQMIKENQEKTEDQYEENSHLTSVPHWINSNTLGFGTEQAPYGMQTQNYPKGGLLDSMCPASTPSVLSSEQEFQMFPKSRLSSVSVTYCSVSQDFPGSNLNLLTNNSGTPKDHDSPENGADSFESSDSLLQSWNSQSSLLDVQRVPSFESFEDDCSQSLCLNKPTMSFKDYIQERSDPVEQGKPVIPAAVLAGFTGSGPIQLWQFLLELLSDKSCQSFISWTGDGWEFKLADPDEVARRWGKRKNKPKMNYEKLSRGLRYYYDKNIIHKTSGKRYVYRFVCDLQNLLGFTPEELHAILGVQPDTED
Outline: as §1

SPDEF = biological target: T9, SPDEF (Homo sapiens, UniProt O95238 1-335); conditions: protein: recombinant; tags: N-terminal GST; dsDNA, one strand shown
T9 sequence: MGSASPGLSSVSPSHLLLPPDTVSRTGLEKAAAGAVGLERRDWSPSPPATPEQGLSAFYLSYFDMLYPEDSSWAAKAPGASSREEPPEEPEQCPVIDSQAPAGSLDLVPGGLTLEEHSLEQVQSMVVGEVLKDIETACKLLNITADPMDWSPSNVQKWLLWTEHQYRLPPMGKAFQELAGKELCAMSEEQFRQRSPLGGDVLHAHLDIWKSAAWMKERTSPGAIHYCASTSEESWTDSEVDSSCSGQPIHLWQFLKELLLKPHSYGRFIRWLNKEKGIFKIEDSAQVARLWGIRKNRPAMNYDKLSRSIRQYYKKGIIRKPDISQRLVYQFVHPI
Outline: as §1

ETV7 = biological target: T10, ETV7 (Homo sapiens, UniProt Q9Y603 1-341); conditions: protein: recombinant; tags: N-terminal GST; dsDNA, one strand shown
T10 sequence: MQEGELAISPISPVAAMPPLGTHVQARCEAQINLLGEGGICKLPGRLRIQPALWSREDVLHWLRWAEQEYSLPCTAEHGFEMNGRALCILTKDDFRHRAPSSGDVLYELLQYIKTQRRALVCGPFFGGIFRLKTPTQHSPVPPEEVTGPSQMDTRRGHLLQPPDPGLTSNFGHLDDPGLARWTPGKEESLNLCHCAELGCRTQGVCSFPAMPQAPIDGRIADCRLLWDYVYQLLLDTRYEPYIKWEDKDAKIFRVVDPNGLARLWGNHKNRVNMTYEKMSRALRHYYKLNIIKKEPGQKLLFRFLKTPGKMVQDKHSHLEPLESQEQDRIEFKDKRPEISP
Outline: as §1

ELF5 = biological target: T11, ELF5 (Homo sapiens, UniProt Q9UKW6-2 1-255); conditions: protein: recombinant; tags: N-terminal GST; dsDNA, one strand shown
T11 sequence: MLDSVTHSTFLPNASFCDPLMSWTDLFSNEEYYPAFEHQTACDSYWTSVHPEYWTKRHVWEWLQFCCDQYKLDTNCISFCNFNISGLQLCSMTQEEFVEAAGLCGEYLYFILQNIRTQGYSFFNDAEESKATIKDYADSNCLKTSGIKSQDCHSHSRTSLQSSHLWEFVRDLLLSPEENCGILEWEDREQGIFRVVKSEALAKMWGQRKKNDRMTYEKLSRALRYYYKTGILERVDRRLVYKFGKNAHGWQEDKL
Outline: as §1

ETV3 = biological target: T12, ETV3 (Homo sapiens, UniProt P41162-2 1-143); conditions: protein: recombinant; tags: N-terminal GST; dsDNA, one strand shown
T12 sequence: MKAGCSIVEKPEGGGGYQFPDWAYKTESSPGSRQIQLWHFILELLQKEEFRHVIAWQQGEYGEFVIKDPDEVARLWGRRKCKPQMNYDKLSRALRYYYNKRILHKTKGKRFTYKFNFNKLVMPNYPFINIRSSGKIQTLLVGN
Outline: as §1

ETV6 = ETV6 (Homo sapiens, UniProt P41212 1-452); conditions: protein: recombinant; tags: N-terminal GST; dsDNA, one strand shown
ETV6, sequence (P41212 whole entry): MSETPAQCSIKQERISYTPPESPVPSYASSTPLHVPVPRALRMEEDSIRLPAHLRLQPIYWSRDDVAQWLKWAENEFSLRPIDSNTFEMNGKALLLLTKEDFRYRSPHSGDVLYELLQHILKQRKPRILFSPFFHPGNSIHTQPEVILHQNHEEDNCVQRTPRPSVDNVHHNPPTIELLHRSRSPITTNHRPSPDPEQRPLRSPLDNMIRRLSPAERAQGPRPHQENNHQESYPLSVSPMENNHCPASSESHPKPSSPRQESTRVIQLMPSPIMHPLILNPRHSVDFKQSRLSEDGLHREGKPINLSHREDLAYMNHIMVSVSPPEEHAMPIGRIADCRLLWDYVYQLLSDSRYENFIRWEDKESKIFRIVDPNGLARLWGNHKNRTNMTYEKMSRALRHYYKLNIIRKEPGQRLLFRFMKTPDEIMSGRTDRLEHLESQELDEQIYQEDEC
Outline: as §1

Sequence: GTCTCA
- binding signal (FEV): 1.25 fold enrichment (6-mer frequency, TF over GST control)
- binding signal (ETV5): 1.4 fold enrichment (6-mer frequency, TF over GST control)
- binding signal (HSF1): 1.01 fold enrichment (6-mer frequency, TF over GST control)
- binding signal (SPIC): 1.4 fold enrichment (6-mer frequency, TF over GST control)
- binding signal (ELF4): 1.33 fold enrichment (6-mer frequency, TF over GST control)
- binding signal (ELK4): 1.34 fold enrichment (6-mer frequency, TF over GST control)
- binding signal (ETV2): 1.32 fold enrichment (6-mer frequency, TF over GST control)
- binding signal (ELF3): 1.48 fold enrichment (6-mer frequency, TF over GST control)
- binding signal (CRX): 1.12 fold enrichment (6-mer frequency, TF over GST control)
- binding signal (ETV1): 1.24 fold enrichment (6-mer frequency, TF over GST control)
- binding signal (ERF): 1.37 fold enrichment (6-mer frequency, TF over GST control)
- binding signal (ETV3L): 1.3 fold enrichment (6-mer frequency, TF over GST control)
- binding signal (ETS2): 1.34 fold enrichment (6-mer frequency, TF over GST control)
- binding signal (SPDEF): 1.29 fold enrichment (6-mer frequency, TF over GST control)
- binding signal (ETV7): 1.13 fold enrichment (6-mer frequency, TF over GST control)
- binding signal (ELF5): 1.3 fold enrichment (6-mer frequency, TF over GST control)
- binding signal (ETV3): 1.32 fold enrichment (6-mer frequency, TF over GST control)
- binding signal (ETV6): 1.16 fold enrichment (6-mer frequency, TF over GST control)
